Over roughly 33,000 sequences, “e-score” has its median near -0.05; the highest 2% begin near 0.38. The list comes from a sample in which the highest values are over-represented; it also holds similar and randomly drawn sequences.

In article PMC10668032, “Altered binding affinity of SIX1-Q177R correlates with enhanced WNT5A and WNT pathway effector expression in Wilms tumor” one finds binding signal data, which are given here for 112 sequences.

This assay has as its target T1, SIX1-Q177R homeodomain (human, UniProt Q15475 108-198, Q177R).
T1 sequence: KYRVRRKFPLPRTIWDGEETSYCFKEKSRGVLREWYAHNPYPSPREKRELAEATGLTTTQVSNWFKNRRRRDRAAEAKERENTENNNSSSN
The assay can be described thus: universal protein binding microarray; Universal all-10-mer PBM (8x60K, AMADID 030236), 300 nM GST-tagged protein, Alexa Fluor 488 anti-GST; buffer, salt, pH and temperature not stated (as in Berger); high values mean tight binding. Particulars: protein: ivt; tags: N-terminal GST; dsDNA, one strand shown. In outline: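 Binding was expressed as 8-mer E-scores calculated with the Universal PBM Analysis Suite. The GST-tagged homeodomains, made by in vitro transcription/translation, were applied in duplicate at 300 nM final concentration to universal 'all 10-mer' protein binding microarrays (8×60K format).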
As for GTGTTCGA, the binding signal turned out to be 0.409 ± 0.0112 E-score. As for CGGAGTAA, the figure is 0.266 ± 0.0379 E-score; as for CGGGGTGA, 0.166 ± 0.0603 E-score. In the case of GAAGGACA, the binding signal worked out at 0.176 ± 0.0303 E-score. In the case of CGTGGTGC, the binding signal came out at 0.187 ± 0.0118 E-score.

For AGTGTACG, the binding signal came out at 0.407 ± 0.00139 E-score.

For the sequence CTGGTGCA, the binding signal was determined as 0.234 ± 0.0234 E-score.

Consider CGCGGGCA, for which the binding signal was found to be 0.276 ± 0.0364 E-score.

With ACCACGCA, the binding signal amounted to 0.24 ± 0.0201 E-score. With CCTCACAC, the binding signal worked out at 0.279 ± 0.0153 E-score. Then CATTTACA, with 0.267 ± 0.0374 E-score.

Consider AGAGTGTA, for which the binding signal amounted to 0.424 ± 0.0108 E-score. With AGTACACC, the binding signal worked out at 0.4815 ± 0.00102 E-score. On to ACACGATA, for which the binding signal amounted to 0.3751 ± 0.00175 E-score. Regarding CGGTGAGA, the binding signal stood at 0.177 ± 0.0168 E-score. Turning to CCGAGTCA, the binding signal came out at 0.157 ± 0.00701 E-score. On to GAGTATAC, for which the binding signal is 0.157 ± 0.0409 E-score. On to GGCGAGGA, for which the binding signal was 0.174 ± 0.0324 E-score. Turning to CAGGCAGG, the binding signal was 0.186 ± 0.0165 E-score. Then ATGAACCC, with 0.198 ± 0.0247 E-score. As for GTTGTACA, the figure is 0.223 ± 0.0201 E-score; as for AGTGTCCC, 0.379 ± 0.0227 E-score; as for ACCCCGTG, 0.356 ± 0.0239 E-score. For the sequence GTGTACTA, the binding signal came out at 0.438 ± 0.0127 E-score. As for AGCACCTC, the figure is 0.178 ± 0.00186 E-score; as for GCAATACC, 0.166 ± 0.00689 E-score. As for ATCACACC, the figure is 0.442 ± 0.00795 E-score; as for ACCCCATG, 0.226 ± 0.0299 E-score. As for TTACACAA, the figure is 0.223 ± 0.0118 E-score; as for CTCGTGTC, 0.409 ± 0.0114 E-score; as for ACTCCACA, 0.206 ± 0.00721 E-score. Regarding ACTACACT, the binding signal amounted to 0.431 ± 0.0136 E-score.

Turning to CACTCCGC, the binding signal came out at 0.256 ± 0.00576 E-score. As for ATCGGCAC, the figure is 0.175 ± 0.0126 E-score; as for GGGATCCA, 0.211 ± 0.0194 E-score. With CAGTGTTC, the binding signal was determined as 0.355 ± 0.0115 E-score.

With ACATAGTG, the binding signal came to 0.19 ± 0.00926 E-score. Then GAAGTGTC, with 0.387 ± 0.0118 E-score; and AACAAGGG, with 0.177 ± 0.0185 E-score; and GACACCGA, with 0.486 ± 0.00613 E-score. Then CCGATACC, with 0.361 ± 0.0126 E-score; and ACACGTCG, with 0.323 ± 0.0129 E-score; and CAGTGTAC, with 0.4035 ± 0.00271 E-score. As for CTTACTCC, the figure is 0.194 ± 0.0358 E-score; as for CCCAAACA, 0.208 ± 0.0371 E-score; as for AGGTCGTG, 0.264 ± 0.0209 E-score. ATAACTCC: the binding signal turned out to be 0.181 ± 0.0433 E-score. Then GTTGGACA, with 0.245 ± 0.0116 E-score; and ATCCGAGG, with 0.1653 ± 0.000757 E-score; and ACCCGCCA, with 0.152 ± 0.0278 E-score.

With CCAGTGGG, the binding signal turned out to be 0.224 ± 0.0185 E-score. As to AACACTGT, the binding signal came out at 0.3445 ± 0.00205 E-score. Then CCCCAAGG, with 0.218 ± 0.0124 E-score. As for CGGGAATA, the figure is 0.181 ± 0.0131 E-score; as for CACTTGTC, 0.161 ± 0.0236 E-score. Consider CGAAAACA, for which the binding signal came out at 0.186 ± 0.0616 E-score. On to AGTCAGTG, for which the binding signal stood at 0.207 ± 0.0189 E-score. With CACTAGCC, the binding signal was determined as 0.177 ± 0.031 E-score. For CCGCCCGA, the binding signal came out at 0.174 ± 0.00646 E-score. As to ATACCTAG, the binding signal was 0.196 ± 0.0172 E-score. As for ACACTTCA, the figure is 0.313 ± 0.047 E-score; as for GCGTGTCA, 0.4332 ± 0.000573 E-score. Then AAACACGG, with 0.3488 ± 0.00234 E-score; and GCGCACCC, with 0.236 ± 0.0394 E-score. Then GTAACAGA, with 0.16 ± 0.00854 E-score; and ACCCCCAG, with 0.23 ± 0.0356 E-score; and CTCCGTTC, with 0.182 ± 0.0356 E-score.

Take CGTGTTAC: the binding signal was determined as 0.408 ± 0.00576 E-score. In the case of TCACTACA, the binding signal came out at 0.225 ± 0.0148 E-score. For CATGGACA, the binding signal was found to be 0.216 ± 0.0185 E-score. As for AGGTTACA, the binding signal was determined as 0.182 ± 0.0252 E-score.

In the case of CCAATTTA, the binding signal was determined as 0.238 ± 0.0221 E-score. As to AAACACCG, the binding signal stood at 0.4654 ± 0.00275 E-score. CGCCGCAC: the binding signal was 0.151 ± 0.00857 E-score. Consider AGATACCT, for which the binding signal was 0.179 ± 0.011 E-score. As for GTACCTAC, the binding signal is 0.152 ± 0.0312 E-score. As for AGGGATAC, the figure is 0.165 ± 0.0372 E-score; as for CACGTGCA, 0.218 ± 0.0109 E-score; as for GGATAACA, 0.204 ± 0.00942 E-score. For CGATCCCC, the binding signal was 0.303 ± 0.0313 E-score.

As for ACTGACCC, the binding signal is 0.213 ± 0.011 E-score. Turning to TCGGGTAA, the binding signal turned out to be 0.194 ± 0.00451 E-score.

As to TACCCGTA, the binding signal worked out at 0.168 ± 0.00327 E-score.

For the sequence CCACCTAC, the binding signal came to 0.17 ± 0.0551 E-score. As for ACACAATG, the figure is 0.164 ± 0.079 E-score; as for ACTTCGTG, 0.238 ± 0.000686 E-score; as for AGCACGGG, 0.155 ± 0.00564 E-score. Consider ACCTCTAC, for which the binding signal stood at 0.151 ± 0.00402 E-score. Then AAGTGTCA, with 0.418 ± 0.0194 E-score; and GTCTACAC, with 0.42 ± 0.0105 E-score; and CACCACAG, with 0.322 ± 0.0259 E-score. As for CACTGGCA, the binding signal was 0.28 ± 0.0195 E-score.

Turning to AGGAGGTG, the binding signal was determined as 0.2857 ± 0.000318 E-score. For CTCTACAC, the binding signal was determined as 0.391 ± 0.0122 E-score.

Take CGTGTGGA: the binding signal stood at 0.159 ± 0.00165 E-score.

On to GCGGGTAA, for which the binding signal stood at 0.164 ± 0.019 E-score.

For the sequence TACACGGA, the binding signal stood at 0.402 ± 0.00597 E-score.

In the case of GCGGACAC, the binding signal amounted to 0.406 ± 0.0139 E-score. Then GGTGTCTA, with 0.468 ± 0.0105 E-score. With ACCCGAGT, the binding signal turned out to be 0.259 ± 0.0341 E-score. As for ACACGGAG, the figure is 0.369 ± 0.00835 E-score; as for CGCCGTAC, 0.178 ± 0.00701 E-score; as for CTGCACAC, 0.247 ± 0.0168 E-score. As for GAGTACTC, the figure is 0.1739 ± 0.000948 E-score; as for CATCCACA, 0.177 ± 0.00969 E-score; as for CACTCTGG, 0.187 ± 0.00384 E-score. Then CAGTGTAG, with 0.4232 ± 0.00358 E-score; and TGGGAACA, with 0.172 ± 0.0191 E-score. In the case of GCGAACCC, the binding signal is 0.174 ± 0.0509 E-score. As for CCGTACCC, the binding signal came to 0.1577 ± 0.00155 E-score.

On to CACTCACC, for which the binding signal was determined as 0.242 ± 0.0149 E-score. Take AAGGACAC: the binding signal is 0.40482 ± 0.000361 E-score.
